Rows were chosen to be rich in hits. Some 12% of all compounds tested hit in one or more screens of this group.
Sm TGR block = qHTS Assay for the Inhibitors of Schistosoma Mansoni Peroxiredoxins | AID 485364, 2010 | Schistosoma mansoni thioredoxin glutathione reductase (TGR), Q962Y6 | Potency, µM (highest dose often 114 µM), hits mostly inhibitors | purified TGR, DTNB reduction, TNB absorbance 405 nm | 3% of 360,000 active; further: nearly all actives have a fitted effect of over 60% in size
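First, TGR (20 nM dispensed) and NADPH were mixed with compound. Second, a 15 min room-temperature incubation followed. Third, further NADPH and then DTNB were added to start the reaction. Finally, TNB absorbance was monitored kinetically.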
Pf growth 48h = Primary qHTS for delayed death inhibitors of the malarial parasite plastid, 48 hour incubation; AID 504832, 2011; Potency, µM (top dose mostly 28.7 µM), hits mostly inhibitors; 5.9% of 310,000 active; P. falciparum luciferase growth in erythrocytes, 48 h
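Growth was read as firefly luciferase luminescence after a 48 h, 37 C, 5% CO2 exposure of compounds to reporter-bearing P. falciparum cultures (0.1% parasitemia, 2% hematocrit final) in Albumax-supplemented RPMI 1640.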
Pf growth 96h = Primary qHTS for delayed death inhibitors of the malarial parasite plastid, 96 hour incubation; P. falciparum luciferase reporter growth, 96 h; Potency, µM (top dose mostly 28.7 µM), actives largely listed as inhibitors; 6.9% of 320,000 active; AID 504834, 2011
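Luminescence readout: decreased luciferase signal marks inhibited growth of reporter-expressing P. falciparum in infected red cells (2% hematocrit, 0.05% parasitemia final), exposed to compound two generations (96 h, 37 C, 5% CO2).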
SARS PLpro yeast = qHTS of Yeast-based Assay for SARS-CoV PLP; S. cerevisiae expressing SARS-CoV PLpro, growth rescue; Potency, µM (series often up to 32.9 µM), hits mostly activators; 0.19% of 330,000 active; calls by dose curve; further: nearly all actives have a fitted effect of over 55% in size
A number is an active result; n = inactive; u = inconclusive; x = no result given; ! = not active in a repeat. Unless noted, the call rests on the fitted dose curve; in most records, active means well fitted curve in the direction sought with a large enough effect; inconclusive means small, poorly fitted or top-dose-only effect, or another doubt; inactive means no such curve, though single readings can be large; an effect the other way counts as inactive or inconclusive.

SMILES | Sm TGR block | Pf growth 48h | Pf growth 96h | SARS PLpro yeast
Cc1ccc(CN2CCNC(=O)C2CC(=O)N(C)C2CCOCC2)cc1 (stereo unspecified) | 44.7µM | n | u | n
O=C(COc1ccccc1)Nc1ccc(OCc2cc(=O)n3ccsc3n2)cc1 | n | x | x | x
Cc1cc(C)c(Nc2nc3ccccc3n3c(C)nnc23)c(C)c1 | n | x | x | x
Cc1ccc(CN2CC(=O)N3[C@H]4c5cc(Cl)ccc5OC[C@@H]4[C@H](c4ccccc4)[C@]3(C)C2=O)cc1 | n | 6.57µM | 8.28µM | n
O=C(O)CCc1ccc(-c2cccs2)n1NC(=O)c1ccc(O)cc1 | n | n | x | n
O=S(=O)(c1ccc(OC(F)(F)F)cc1)N1CCC(O)(c2cccc(C(F)(F)F)c2)CC1 | n | u | n | n
COc1ccc(S(=O)(=O)NC2CCSc3ccccc32)cc1OC (stereo unspecified) | n | n | n | n
Cc1ccc(N2C(=O)CC(Sc3ncccc3C(=O)O)C2=O)cc1 (stereo unspecified) | n | n | n | n
CCOC(=O)N1CCC(N2C(=O)c3ccc(C(=O)Nc4ccc(OC)cc4)cc3C2=O)CC1 | n | n | u | n
Cc1nc2ccc(S(=O)(=O)NCC(=O)N3CCc4ccccc43)cc2s1 | 56.2µM | n | n | n
O=C(CSc1nc2nc(-c3cccs3)cc(C(F)(F)F)c2c(=O)[nH]1)C(F)(F)F | 3.5µM | x | n | n
Cn1c(SCC(=O)NCc2ccco2)nnc1-c1ccccc1 | u | n | n | n
COc1ccc(-c2nc(SCC(=O)NCc3ccco3)c(-c3ccccc3)[nH]2)cc1OC | n | x | u | n
CC(C)n1c(SCC(=O)Nc2ccccc2)nc2c1c(=O)n(C)c(=O)n2C | n | 11.7µM | u | n
Cc1cc2nn(-c3ccccc3)nc2cc1NC(=O)c1cccs1 | n | n | u | n
Cc1ccc(N/C(CSC(N)=O)=N/S(=O)(=O)c2ccccc2)cc1 | n | n | 3.3µM | n
COc1ccc(Cl)cc1S(=O)(=O)N1CCC(C(=O)NC2CC2)CC1 | n | u | 8.28µM | n
Cc1ccc(-c2nnc(Nc3ccc(Cl)c(Cl)c3)c3ccccc23)cc1S(=O)(=O)NCCO | n | x | x | x
CCN(CC)C(=O)CSc1nnc(-c2ccc(S(=O)(=O)N3CCOCC3)cc2)n1C | n | n | n | n
COc1ccc(N2C(=O)CC(Sc3ccccc3C(=O)O)C2=O)c([N+](=O)[O-])c1 (stereo unspecified) | 11.2µM | n | n | n
CCc1ccc(Nc2nnc(SCC(=O)c3c(N)n(C4CC4)c(=O)[nH]c3=O)s2)cc1 | n | n | u | n
CC(=O)Nc1cc2nn(-c3ccccc3)nc2cc1C | n | n | 13.1µM | n
Cc1cccc(N2CCN(C(=O)CCn3c(=O)c4cccn4c4cccnc43)CC2)c1C | n | x | x | x
Cc1ccc(N2C(=O)CC(Sc3ccccc3C(=O)O)C2=O)c([N+](=O)[O-])c1 (stereo unspecified) | x | n | u | n
CC(OC(=O)c1cc(Br)ccc1O)C(=O)NC1(C#N)CCCCC1 (stereo unspecified) | n | n | n | n
SMILES | Sm TGR block | Pf growth 48h | Pf growth 96h | SARS PLpro yeast
CCCC(=O)N1CC(=O)Nc2ccc(C)cc2C1c1ccccc1 (stereo unspecified) | n | n | 7.38µM | n
N#CC(C#N)=C1NC2(CCCC2)Cc2ccccc21 | n | u | 3.3µM | n
CSc1nnnn1-c1ccc(Cl)cc1 | x | n | u | n
COc1ccc(C(=O)N2c3ccc(C)cc3C(C)(c3ccccc3)CC2(C)C)cc1 (stereo unspecified) | n | x | x | x
CCCCOc1ccccc1Cn1c(=O)sc2ccccc21 | n | x | x | x
C#CCOCCOCCOCCNc1nc(N2CCN(C(=O)[C@H]([C@@H](C)CC)n3cc(CCCN=C(N)N)nn3)CC2)nc(N2CCN(C(=O)[C@H]([C@@H](C)CC)n3cc(CCCN=C(N)N)nn3)CC2)n1 | n | u | 0.93µM | n
Cn1c(SCC(=O)NCc2ccco2)nnc1-c1ccc(S(=O)(=O)N2CCOCC2)cc1 | u | n | 12µM | n
CC(=O)Nc1ccc(C(=O)COC(=O)c2cc(C)oc2C)c(F)c1 | x | x | x | n
Cc1ccc(N2C(=O)CC(Sc3ccccc3C(=O)O)C2=O)cc1 (stereo unspecified) | 12.6µM | n | n | n
Cc1ccc(-c2nc(NC(=O)CSc3nnc(C)s3)ns2)cc1 | n | x | n | n
COc1ccc(C(=O)Nc2cc(C)nn2-c2ccc(F)cc2)cc1 | n | n | n | n
O=C(CSc1ccc2nnc(-c3ccccc3)n2n1)NCc1ccco1 | 45µM | u | x | n
C#CCOCCOCCOCCNc1nc(N2CCN(C(=O)Cn3cc(CC(C)O)nn3)CC2)nc(N2CCN(C(=O)[C@H]([C@@H](C)CC)n3cc(CCCN=C(N)N)nn3)CC2)n1 (stereo partly specified) | n | n | 4.7µM | n
CCN1CCN(C(=O)C(NS(=O)(=O)c2ccc3nc(C)sc3c2)C(C)C)CC1 (stereo unspecified) | n | x | 9.28µM | n
COc1ccc(Cc2nnc(SC(C)C(=O)Nc3ccc(C(N)=O)cc3)o2)cc1 (stereo unspecified) | n | n | n | x
COCCn1c(SCC(=O)Nc2ccccc2)nc2c1c(=O)[nH]c(=O)n2C | n | n | n | n
CCOC(=O)C(CO)(NC(C)=O)C(=O)OCC | n | n | 0.928µM | u
CCCN1C(=O)N(c2cccc(C)c2)C(C)(O)CC1(C)C (stereo unspecified) | n | n | u | n
COc1ccc(-c2nnc(SCC(=O)NCc3ccco3)o2)cc1 | u | n | n | n
CCOc1ccccc1C(=O)Nc1c(NC)c2ccccc2oc1=O | n | x | x | x
CCOC(=O)c1c(N2C(=O)CC(Sc3ccccc3C(=O)O)C2=O)sc(C)c1C (stereo unspecified) | 4.47µM | 2.33µM | n | n
COC(=O)c1ccc(NC(=O)CN2C(=O)c3cccc4cccc2c34)cc1 | n | x | x | x
COc1ccc(CN(C2CCCCC2C)S(=O)(=O)c2ccc(S(=O)(=O)N(C)C)cc2)cc1OC (stereo unspecified) | n | 13.1µM | u | n
Cc1nn(Cc2ccc(Cl)cc2Cl)c(C)c1NC(=O)CCl | 39.8µM | 0.586µM | 10.4µM | n
Cc1ccc2occ(CC(=O)N(Cc3ccc(C(C)C)cc3)C3CCS(=O)(=O)C3)c2c1 (stereo unspecified) | n | x | x | x
SMILES | Sm TGR block | Pf growth 48h | Pf growth 96h | SARS PLpro yeast
COc1ccc(N2CCN(c3cc(C)nc4ccc(OC)cc34)CC2)cc1 | n | 13µM | u | n
CCOCCCNC(=O)C(=O)Nc1c2c(nn1-c1ccc(OC)cc1)CSC2 | n | x | x | x
O=C(CCC(=O)N(Cc1ccco1)C(C(=O)NC1CCCC1)c1ccncc1)Nc1cccnc1 (stereo unspecified) | 25.1µM | n | x | n
COc1cccc(C(=O)OCC(=O)Nc2ccc(N3CCOCC3)cc2)c1 | n | n | n | n
Cc1ccc2c(c1)c(=O)c(C(=O)c1ccncc1)cn2CC(=O)Nc1ccc(C(C)C)cc1 | n | x | x | x
NC(=O)c1ccc(NC(=O)CN2CCN(c3ccccc3)CC2)cc1 | n | n | u | n
CCCCCCCCCC[N+](C)(C)CCCCCCCCCC | x | 1.7µM | 1.7µM | x
Nc1ccc2ccc3cccc[n+]3c2c1 | 31.6µM | 0.415µM | u | n
CC(=O)N(c1ccc(Cl)cc1)c1c[nH]c2ccccc12 | n | 11.7µM | 6.57µM | n
COc1cc(C2CC(=O)Oc3cc4c(cc32)OCO4)cc(OC)c1OC (stereo unspecified) | x | x | x | n
Cc1ccc(C(=O)N(CCC2=CCCCC2)c2c(N)n(Cc3ccccc3)c(=O)[nH]c2=O)o1 | n | u | n | n
Cc1cc(C)cc(NC(=O)NCc2noc3ccccc23)c1 | n | x | x | x
COc1ccc(N2Cc3cccc(C(=O)Nc4ccc(Cl)cc4)c3C2=O)cc1 | n | x | x | x
COC(=O)CSc1nc2nc(-c3cccs3)cc(C(F)(F)F)c2c(=O)[nH]1 | n | x | n | n

High-throughput results from PubChem BioAssay.
